Results filed as inconclusive are left out. The source made the active and inactive calls. The calls were made as follows: active = hit-call score of the fitted dose curve at least 0.9, where 1 is the maximum; inconclusive = response in the unintended direction; inactive = score below 0.9.
Assay: ACEA_AR_antagonist_AUC_viability: ACEA Biosciences xCELLigence Real-Time Cell Analysis on Androgen Receptor Antagonism for Viability (AID 2283776);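 also: area under impedance growth curve at 80 h after dosing as viability; hits lower the growth signal relative to DMSO meaning cytotoxicity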
Method: ACEA_AR_antagonist is a cell-based, single-readout assay that uses 22Rv1, a human prostate cancer cell line, with measurements taken at 80 hours after chemical dosing in a 384-well plate, although TO5 and TO6 (mc0.srcf) used a 96-well plate. Differences in plate size can be ignored given data normalization.ACEA_AR_80hr is one of two assay component(s) measured or calculated from the […] assay. It is designed to make measurements of real-time cell-growth kinetics, a form of growth reporter, as detected with electrical impedance signals by Real-Time Cell Electrode Sensor (RT-CES) technology.Data from the assay component ACEA_AR_antagonist_AUC_viability was analyzed in the positive analysis fitting direction relative to DMSO as the negative control and baseline of activity. Using a type of growth reporter, loss-of-signal activity can be used to understand changes in the viability. Furthermore, this assay endpoint can be referred to as a secondary readout, because this assay has produced multiple assay endpoints where this one serves a viability function. To generalize the intended target to other relatable targets, this assay endpoint is annotated to the cell cycle intended target family, where the subfamily is cytotoxicity.
The xCELLigence system Multi-E-Plate stations were used to measure the time-dependent response to chemicals. Each compound was tested in an eight-point, 1:4 serial dilution series starting at a maximum final concentration of 100 uM. A maximum starting concentration of 0.5% DMSO was present in the 100 uM chemical samples and was diluted along with the test article dilution series. The screen was performed in biological duplicate using two separate, 96-well, E-Plates 96 for each dilution series (n = 2). Positive controls (MG132 and testosterone) and a negative control (assay media) were tested in quadruplicate on each testing plate. Then, 0.5% and 0.125% DMSO were tested in duplicates in each plate to serve as solvent controls for the 2 highest concentrations of testing compounds: 100 uM and 25 uM. Reference compounds were tested with 8 concentrations with 1:5 serial dilutions. All screening was carried out by ACEA Biosciences, Inc. (San Diego, CA). 22Rv1 cells purchased from ATCC were maintained in media supplemented with 10% fetal bovine serum (FBS). Before screening, 22Rv1 cells were preconditioned in assay medium. Cells were then detached and seeded in E-Plates 96 in assay medium. After overnight monitoring of growth once every hour, compounds were added to […] cells and remained in the medium until the end of the experiment. Cellular responses were then recorded once every 5 min for the first 5 h, and once every hour for an additional 100 h.
With `CC1(C)C(C=C(Cl)Cl)C1C(=O)OCc1cccc(Oc2ccccc2)c1` (stereo not given) the AC50 was 34.2 µM (active).
In the case of `C#C[C@]1(O)CC[C@H]2[C@@H]3CCC4=CC(=O)CC[C@@H]4[C@H]3CC[C@@]21CC`, the AC50 is reported as 0.357 µM (active).
In the case of `COC(=O)c1ccc(I)cc1S(=O)(=O)NC(=O)Nc1nc(C)nc(OC)n1`, the outcome is reported as “inactive”.
With `CC(=O)[C@H]1CC[C@H]2[C@@H]3CCC4=CC(=O)CC[C@]4(C)[C@H]3CC[C@]12C` the outcome was “inactive”.
For `CCCCC(CC)CN1C(=O)C2C3C=CC(C3)C2C1=O` (stereo not given), the AC50 was 56.8 µM (active).
For `O=C(Nc1ccc([N+](=O)[O-])cc1Cl)c1cc(Cl)ccc1O`, the AC50 was 0.821 µM (active).
For `C[C@]12CC[C@@H]3c4ccc(O)cc4C[C@@H](CCCCCCCCCS(=O)CCCC(F)(F)C(F)(F)F)[C@H]3[C@@H]1CC[C@@H]2O` (stereo not given in full), the AC50 was 8.37 µM (active).
For `CCC(C)OC(=O)N1CCCCC1CCO` (stereo not given), the outcome was “inactive”.
With `CCOC(=O)c1ccc(O)cc1` the outcome was “inactive”.
In the case of `CC(=O)S[C@@H]1CC2=CC(=O)CC[C@]2(C)[C@H]2CC[C@@]3(C)[C@@H](CC[C@@]34CCC(=O)O4)[C@H]12`, the AC50 is reported as 35.4 µM (active).
For `CC(C)CCCCCCc1ccc(O)cc1`, the AC50 was 7.91 µM (active).
In the case of `CC(C)(c1ccc(O)cc1)c1ccc(O)cc1`, the AC50 is reported as 40.9 µM (active).
In the case of `O=C(O)c1ccccc1`, the outcome is reported as “inactive”.
For `C#CCOC(=O)[C@@H](C)Oc1ccc(Oc2ncc(Cl)cc2F)cc1`, the AC50 was 23.1 µM (active).
For `CCCOC(=O)c1ccc(C(=O)OCCC)nc1`, the outcome was “inactive”.
For `CCCN(CCC)c1c([N+](=O)[O-])cc(C(F)(F)F)c(N)c1[N+](=O)[O-]`, the AC50 was 35 µM (active).
In the case of `CCCCCCC(C)OC(=O)COc1nc(F)c(Cl)c(N)c1Cl` (stereo not given), the AC50 is reported as 17.8 µM (active).
In the case of `CCN(Cc1c(F)cccc1Cl)c1c([N+](=O)[O-])cc(C(F)(F)F)cc1[N+](=O)[O-]`, the AC50 is reported as 25 µM (active).
For `CCCOC(=O)NCCCN(C)C`, the outcome was “inactive”.
In the case of `CCOC(=O)NCCOc1ccc(Oc2ccccc2)cc1`, the AC50 is reported as 27.2 µM (active).
In the case of `CCCCC(CC)COC(=O)c1ccccc1C(=O)O` (stereo not given), the outcome is reported as “inactive”.
In the case of `COC(=O)CSc1cc(N=c2sc(=O)n3n2CCCC3)c(F)cc1Cl`, the outcome is reported as “inactive”.
With `COC(=O)c1ccccc1C(=O)O` the outcome was “inactive”.
For `CCCCOC(=O)C(C)Oc1ccc(Oc2ccc(C(F)(F)F)cn2)cc1` (stereo not given), the AC50 was 50 µM (active).
For `O=C(c1ccc(O)cc1O)c1ccc(O)cc1O`, the outcome was “inactive”.
With `CCCCOCCOCCOCc1cc2c(cc1CCC)OCO2` the AC50 was 50 µM (active).
For `OB(O)O`, the outcome was “inactive”.
With `Cc1nn(C)c(Oc2ccccc2)c1C=NOCc1ccc(C(=O)OC(C)(C)C)cc1` the AC50 was 13.8 µM (active).
In the case of `O=C(O)C1(C(=O)Nc2ccc(Cl)cc2Cl)CC1`, the AC50 is reported as 50 µM (active).
With `N#CSCSc1nc2ccccc2s1` the AC50 was 15.7 µM (active).
For `N[C@@H](Cc1cc(I)c(Oc2ccc(O)c(I)c2)c(I)c1)C(=O)O`, the AC50 was 9.7 µM (active).
With `C[C@]12C[C@H](O)[C@H]3[C@@H](CCC4=CC(=O)CC[C@@]43C)[C@@H]1CC[C@@H]2C(=O)CO` the outcome was “inactive”.
With `CCN(CC)C(=O)c1cccc(C)c1` the outcome was “inactive”.
In the case of `CCOC(=O)C(C)Oc1ccc(Oc2cnc3cc(Cl)ccc3n2)cc1` (stereo not given), the outcome is reported as “inactive”.
With `CCNc1nc(N)nc(Cl)n1` the outcome was “inactive”.
For `CCCCCOC(=O)COc1cc(N2C(=O)C3=C(CCCC3)C2=O)c(F)cc1Cl`, the AC50 was 77.8 µM (active).
For `Oc1ccc(C(c2ccc(O)cc2)C(Cl)(Cl)Cl)cc1`, the AC50 was 17 µM (active).
For `COCCO`, the outcome was “inactive”.
With `CCOC(=O)COc1cc(-n2ncc(C(F)(F)F)c(C)c2=O)c(F)cc1Cl` the outcome was “inactive”.
With `CCOC(=O)C(C)Oc1ccc(Oc2nc3ccc(Cl)cc3o2)cc1` (stereo not given) the AC50 was 36.4 µM (active).
